In the OligoGym collection one finds sensor-assay potency score (higher = more potent) data, which are given here for 36 sequences.
Note: reference of the scale not given here.

The target of the first assay is HCK. As to the kind of experiment: pooled miR-30 sensor sort-seq; sequence = guide strand. To be noted: shRNA.
For the sequence TTTAGTGGTCTCGCTATCCCGG, the sensor-assay potency score (higher = more potent) was -0.689.
On the same count and under the same terms, the figure for TGATGTTGTAGAGCTCCTCTGG is -0.148; for TTTGACCAGCTTGTCATGCTGC it is 0.268; for TAGTGGTCTCGCTATCCCGGAT it is -0.53.
For the sequence TCGTTGTCCTCAATGACCCGGG, the sensor-assay potency score (higher = more potent) is -0.328.
On the same count and under the same terms, then TTCCCTTCCAAATCACAGCTGT, with 0.224; and TTGTTGTAGGTGGCCATCCAGA, with -1.38; and TTGGTGTGCTTGTTGTAGGTGG, with -0.387.
Sequence TTCTTCTCCAGCTTGAGGGATT showed a sensor-assay potency score (higher = more potent) of -0.963.
On to TTCCTCTAGGACCACCATCTGG, for which the sensor-assay potency score (higher = more potent) is -1.25.
Sequence TTAGTGGTCTCGCTATCCCGGA gave a sensor-assay potency score (higher = more potent) of -1.31.
With TTTGAGAATGTATTGCCTCCGA, the sensor-assay potency score (higher = more potent) was -0.315.

A further assay has as its target HCST. Described as above. The note with it: shRNA.
Take TAGACTTTGCCATCTTGGGCGG: the sensor-assay potency score (higher = more potent) was -0.81.
On the same count and under the same terms, then AGACTTTGCCATCTTCTTGGGC, with -0.803; and TCTCTCTCCTGGAGTCGTCTGA, with -1.08.
With TGTAGACTTTGCCATCTTCTTG, the sensor-assay potency score (higher = more potent) is -1.11.
In turn, AACAAGAGCCTGAAGTGCCAGG gave a sensor-assay potency score (higher = more potent) of -0.933.
In the case of ATGAGCAGCGATGCCACCGCAT, the sensor-assay potency score (higher = more potent) is -1.5.
Consider TGTTGATGTAGACTTTGCCATC, for which the sensor-assay potency score (higher = more potent) was -1.89.
As for TCTCTCCTGGAGTCGTCTGAGC, the sensor-assay potency score (higher = more potent) is -1.45.
Turning to TTGCCATCTTCTTGGGCGGGGC, the sensor-assay potency score (higher = more potent) is -1.23.
Same read-out and setting: then TTTGCCATCTTCTTGGGCGGGG, with 0.0264; and TTGATGTAGACTTTGCCATCTT, with -0.308; and TAGACTTTGCCATCTTCTTGGG, with -0.36.

In a further assay the target is HDGF. Described as above. The note with it: shRNA.
TTCTCGTTCTTCTCCTTGGCTG gave a sensor-assay potency score (higher = more potent) of -0.535.
As to TTCTCAGAGCTAAACTTCCAAA, the sensor-assay potency score (higher = more potent) was -1.28.
As for TCTGGGAGGACTGATAGCCGGA, the sensor-assay potency score (higher = more potent) is -0.805.
In turn, TCAGGCATCTCGTCAATCCGGG displayed a sensor-assay potency score (higher = more potent) of -0.426.
The sequence TTCTTTTCCACCTCCATAGGAA yielded a sensor-assay potency score (higher = more potent) of -0.534.
The same measure, in the same setting: the figure for TAGAACTGAAATCATCTACGGT is -0.169; for TTCCCTTCCTCGTCGCTGCTGC it is -0.283; for TTTCTCGTTCTTCTCCTTGGCT it is -0.305.
With TTCCACACAGCTCTTTTTCTGG, the sensor-assay potency score (higher = more potent) was -0.811.
TTTCTCTCTGTCCTCTCAGTGG had a sensor-assay potency score (higher = more potent) of -1.16.
The same measure, in the same setting: then TAAGGGAAGAGGTCTTTGGGGC, with -0.718.
Same read-out and setting: then TCTGGTGACAACACTGAGGGGG, with 0.602.
